# Screening results: PubChem BioAssay, National Center for Advancing Translational Sciences (NCATS)
# Hits are enriched below; roughly 3.4% of the tested compounds scored in any of these assays.
# Mito fusion yeast – qHTS Assay for Small Molecule Inhibitors of Mitochondrial Division or Activators of Mitochondrial Fusion; S. cerevisiae fusion-defective mutant growth rescue, CellTiterGlo 48 h; Potency, µM (top dose mostly 46.1 µM), without a hit: top-dose growth rescue (activation), most hits filed as activators; hit rate 0.23% among 320,000; AID 485298, 2010; note: % of control where 0% means no effect; nearly all actives have a fitted effect of over 45% in size
#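 Growth-rescue viability read-out: after 48 h at the non-permissive 37C in glycerol/ethanol YPEG, yeast mitochondrial fusion mutants are measured by CellTiterGlo luminescence; compounds (23 nl pinned per well) restoring growth score as division inhibitors or fusion activators.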
# PLK1 PBD inh – qHTS for Inhibitors of PLK1-PDB (polo-like kinase 1 - polo-box domain): Primary Screen; Serine/threonine-protein kinase PLK1 (Homo sapiens), P53350; Plk1 PBD binding of FITC phosphopeptide, fluorescence polarization; Potency, µM, for inactives: max response, negative = inhibition, hits mostly inhibitors; hit rate 2.8% among 360,000; AID 720504, 2013; note: series mostly up to about 57 µM; % is set by controls: 0 for no effect and ±100 for the full control effect; nearly all actives have a fitted effect of over 65% in size
# GLS inh – qHTS for Inhibitors of Glutaminase (GLS); GLS enzymatic activity, qHTS titration; AID 624170, 2012; hit rate 0.21% among 410,000; Potency, µM (doses to about 45.5 µM), for the others: at the top dose activity change, negative = inhibition, hits mostly inhibitors; note: % is set by controls: 0 for no effect and ±100 for the full control effect
# Target sequence (O94925 whole entry, looked up): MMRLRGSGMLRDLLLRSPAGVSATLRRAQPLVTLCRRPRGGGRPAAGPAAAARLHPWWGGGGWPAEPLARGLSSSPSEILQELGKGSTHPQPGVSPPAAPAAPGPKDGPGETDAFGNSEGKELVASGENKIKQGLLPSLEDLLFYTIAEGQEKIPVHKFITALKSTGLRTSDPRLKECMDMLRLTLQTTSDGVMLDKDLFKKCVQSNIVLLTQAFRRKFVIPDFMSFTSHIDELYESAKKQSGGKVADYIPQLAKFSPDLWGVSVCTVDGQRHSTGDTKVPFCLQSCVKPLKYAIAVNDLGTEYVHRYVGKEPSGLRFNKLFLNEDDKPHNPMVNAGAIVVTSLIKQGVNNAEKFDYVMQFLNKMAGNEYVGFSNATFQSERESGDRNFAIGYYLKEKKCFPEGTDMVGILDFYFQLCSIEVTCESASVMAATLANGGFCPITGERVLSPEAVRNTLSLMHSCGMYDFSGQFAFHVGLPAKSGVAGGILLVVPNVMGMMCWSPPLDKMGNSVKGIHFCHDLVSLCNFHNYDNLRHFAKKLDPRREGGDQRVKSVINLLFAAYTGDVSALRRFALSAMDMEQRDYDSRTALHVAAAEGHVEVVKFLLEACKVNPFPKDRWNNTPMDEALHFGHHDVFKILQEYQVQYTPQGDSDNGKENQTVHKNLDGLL
#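 Assay buffer: 45 mM KH2PO4 pH 8.2, 0.02% Tween-20. hKGA acts on L-glutamine (1 mM solution added); product glutamate is reported by an oxidase/peroxidase Amplex Red coupling, with fluorescence taken at baseline and 30 min.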
# PKM2 act – qHTS Assay for Activators of Human Muscle isoform 2 Pyruvate Kinase | Pyruvate kinase PKM (Homo sapiens), P14618 | purified PKM2, Kinase-Glo ATP luminescence, activation; response scale: 0% is enzyme alone, no compound | Potency, µM (titrated, usually from 57.5 µM), inactives show top-dose activation, hits mostly activators | hit rate 0.34% among 260,000 | AID 1631, 2009; note: % is set by controls: 0 for no effect and ±100 for the full control effect; nearly all actives have a fitted effect of over 55% in size
#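 hPK-M2, >95% pure; 0.1 mM ADP / 0.5 mM PEP final; imidazole pH7.2 buffer w/ 7 mM MgCl2, 50 mM KCl; 1 h RT; Kinase-Glo lum. Intermediate enzyme activity for dual inhibitor/activator qHTS.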
# GCN5L2 inh – qHTS Assay for Inhibitors of GCN5L2 | Histone acetyltransferase KAT2A (Homo sapiens), Q92830 | GCN5L2 HAT assay, ThioGlo1 CoA-SH fluorescence | Potency, µM (highest dose often 58.9 µM), inactives show at the top dose activity change, negative = inhibition, most hits filed as inhibitors | hit rate 0.21% among 390,000 | AID 504327, 2011; note: % is set by controls: 0 for no effect and ±100 for the full control effect
#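 Fluorescence readout, Ex340nm/Em540nm: ThioGlo1 (50uM final) reacts with free CoA thiol released as 20nM GCN5L2 acetylates H3(1-25) peptide (75uM) using acetyl-CoA (70uM). Compound and enzyme sat 15 min beforehand; 20 min room-temperature reaction.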
# VDR inhibitor – Inhibitors of the vitamin D receptor (VDR): qHTS; Vitamin D3 receptor (Homo sapiens), P11473; VDR-SRC2-3 peptide fluorescence polarization, 2 h; Potency, µM, inactives show max response, negative = inhibition, hits mostly inhibitors; hit rate 0.93% among 400,000; AID 504847, 2011; note: % is set by controls: 0 for no effect and ±100 for the full control effect
#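 Two reagent solutions held at 4 deg C in the dark were dispensed, compounds pinned at 23 nl, and the mixture incubated 2 h at room temperature. Read-out: fluorescence polarization of VDR–SRC2-3 peptide binding.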
# Active calls of the source: *; u = inconclusive; x = no result shown; ! = not active in a repeat; [ ] = another dose, or the depositor's remark. Calls come from the whole dose curve; as a rule, active = well fitted curve in the direction sought with a large enough effect; inconclusive = small, poorly fitted or top-dose-only effect, or another doubt; inactive = no such curve, though single readings can be large; an effect the other way counts as inactive or inconclusive. Potency is the fitted concentration of half-maximal effect.
SMILES,Mito fusion yeast,PLK1 PBD inh,GLS inh,PKM2 act,GCN5L2 inh,VDR inhibitor
CCOC(=O)[C@H](CCc1ccccc1)N[C@@H](C)C(=O)N(CC(=O)O)C1Cc2ccccc2C1,x,x,4%,x,x,x
Cc1ccc(S(=O)(=O)N2CCC(=O)N([C@H](COCc3ccc(Cl)c(Cl)c3)Cc3ccccc3)CC2)cc1,x,5%,1%,x,x,x
COc1ccc(-n2c(N)c(C(=O)NCc3cccnc3)sc2=S)cc1,1%,0%,2%,9%,-8%,-6%
COc1ccc(C)c2sc(N(CCCN(C)C)C(=O)CS(=O)(=O)c3ccc(F)cc3)nc12,-3%,3%,7%,x,3%,21%
O=c1cc(-c2cccc(F)c2)[nH]c2cc(F)ccc12,x,x,x,x,4%[88.6 µM],7%
Cn1c(=O)[nH]c(=O)c2c1nc(Br)n2Cc1ccc(Cl)cc1,x,2%,-1%,x,x,x
Cc1ccc(-c2cc(C(=O)NCCCN3CCOCC3)c3ccccc3n2)cc1C,6.3µM*,2%,-9%,-10%,0%,-8%
C=CCSc1nc2c(c(=O)[nH]c(=O)n2C)n1Cc1ccc(C)cc1,-4%,21µM*,8%,1%,-4%,-15%
CN(C(=O)c1cc2c(s1)-c1ccc(Cl)cc1SC2)c1cccc(C(F)(F)F)c1,x,x,3%,x,-2%,11%
Cc1ccc(Nc2c(-c3ccc(C)o3)nc3ncccn23)cc1,-2%,-4%,20%,u,-5%,-7%
COc1ccccc1NS(=O)(=O)c1ccc(C(N)=O)cc1,-2%,24µM*,-2%,-6%,-10%,-5%
O=C(c1ccc2c(=O)n(Cc3ccccc3Cl)c(=S)[nH]c2c1)N1CCCC1,-5%,-3%,-12%,x,-1%,-22%
Cc1ccc(CN(CC(O)COc2cccc3[nH]cc(C)c23)C(C)(C)C)cc1 (stereo unspecified),5.6µM*,1%,10%,x,-2%,-2%
COc1cccc(C(=O)Nc2sc3c(c2C(=O)O)CCCC3)c1,u,-20%,-10%,x,u,-15%
CNC(=O)c1nc(C)n(-c2ccc(Cl)cc2Cl)n1,-1%,3.8µM*,u,-1%,2%,u
CCOC(=O)c1ccc(OCCN2C[C@H](O)[C@@H](O)[C@H](O)[C@H]2CO)cc1,x,x,-3%,x,x,x
Cc1ccc(C(=O)CSc2n[nH]c(C)n2)cc1,-5%,30µM*,3%,-5%,-9%,u
N#Cc1c(-c2ccccc2)nc(SCC(=O)N(c2ccccc2)c2ccccc2)[nH]c1=O,-6%,u,2%,-18%,61%,-23%
CN(C)CC(C)(C)CNS(=O)(=O)c1ccc(Cl)c(Cl)c1,-3%,19µM*!,-21%,-3%,-8%,-23%
COc1ccc(C(=O)NC(=S)Nc2ccc(N3CCCC3)cc2)cc1,3%,-19%,0%,-4%,2%,-3%
O=C(CN1C(=O)c2ccccc2S1(=O)=O)Nc1ccc(S(=O)(=O)N2CCCCC2)cc1,-5%,24µM*,5%,-2%,x,-16%
CCOC(=O)COc1ccc2c(C)cc(=O)oc2c1C(=O)c1ccccc1,-3%,21µM*,-6%,9%,-7%,-7%
O=C(O)c1cc([N+](=O)[O-])cc2ccccc12,x,19µM*,-3%,x,x,-5%
COc1ccc(-c2nn(C)c3sc(C(=O)NCc4ccco4)cc23)cc1OC,3%,27µM*,-5%,1%,-8%,6%
COC(=O)[C@@H](NC(=O)N1CCc2nc(-c3ccc(OC)cc3C)c3c(c2C1)CO[C@@H](c1ccccc1)C3)C(C)C,x,x,x,-7%[11.5 µM],x,x
SMILES,Mito fusion yeast,PLK1 PBD inh,GLS inh,PKM2 act,GCN5L2 inh,VDR inhibitor
Cc1ccc(NC(=O)C2CCCN2S(=O)(=O)c2ccc(-c3ccc(=O)[nH]n3)s2)c(C)c1 (stereo unspecified),2%,-12%,0%,x,0%,1%
C/C=C\C=C/C(=O)Nc1cccc(C2=NOC3(C2)C[C@@H](C(N)=O)N(C(=O)/C=C/CC)C3)c1 (stereo partly specified),21%,u,-23%,u,-10%,-21%
CC(=O)O[C@@H]1C(=O)O[C@H]2[C@@H]1OC(=O)[C@@H]2OC(C)=O,x,x,0%,x,x,x
Fc1ccc(CNC(=S)NC2CCCC2)cc1,-2%,-4%,-19%,5%,-1%,11%
CC(=O)N(CCCN1CCOCC1)Cc1ccncc1,0%,30µM*,-15%,0%,2%,-9%
Cc1nnnn1/C(=C\c1ccccc1)C(=O)OCC(=O)Nc1ccc(Cl)cc1F,-15%,-29%,3%,x,-1%,40µM*
O=C(Sc1nnc(-c2ccccc2)o1)N1c2ccccc2Sc2ccccc21,4%,67µM*,8%,-9%,-5%,9%
CCOC(=O)C(=O)N=Nc1c(O)n(C)c2ccccc12,-3%,-9%,-11%,-14%,-16%,-11%
Cc1ccc(CNC(=O)CSCc2ccccc2C)cc1,7%,x,-4%,x,-2%,7%
CC(C)NC(=O)NC(=O)COc1ncnc2sccc12,11%,27µM*,42%,-18%,0%,u
CCC(=O)N(C1=C(NC)C(=O)c2ccccc2C1=O)C(C)C,8%,2%,1%,-1%,-3%,2%
COc1ccc(C(=O)N[C@H](C(=O)N2CCN(c3ccccc3F)CC2)C(C)C)cc1,-20%,-16%,2%,0%,-8%,-15%
CCOC(=O)C1CCN(C(=O)CC(C)c2ccccc2)CC1 (stereo unspecified),3%,24µM*,5%,0%,x,u
COc1ccc(N2C(=O)CC(Sc3n[nH]c(-c4ccccc4)n3)C2=O)cc1 (stereo unspecified),0%,27µM*,u,-6%,-29%,-21%
CC(C)(C)Cc1nnc(NS(=O)(=O)c2ccccc2)s1,5%,27µM*,13%,2%,-7%,-13%
COc1ccc(C(=O)Nc2nc(-c3ccccn3)cs2)cc1S(=O)(=O)N1CCOCC1,x,24µM*,4%,x,2%,u
CC(C)(C)c1ccc(C(=O)Nc2ccc(NC(=O)c3ccco3)cc2)cc1,2%,-1%,-6%,3%,-9%,11%
Cc1noc(NS(=O)(=O)c2ccc(NC(=O)c3cc(-c4ccccc4Cl)nc4ccccc34)cc2)c1C,2%,38µM*,-15%,7%,-11%,-17%
CCOC(=O)C1CCN(C(C(=O)NC2CCCCC2)c2ccc(OC)cc2)CC1 (stereo unspecified),-5%,27µM*,-5%,0%,1%,-24%
N=c1oc2ccc3ccccc3c2cc1C(N)=S,8%,24µM*,5%,6%,0%,-22%
CCOCCOC(=O)C1=C(C)Nc2ccc(C)cc2S1,-5%,u,9%,10%,-7%,89µM*
